RXFP1 agonist – qHTS Assay for Agonists of the Relaxin Receptor RXFP1. 0.3% of 370,000 active. Relaxin receptor 1 (Homo sapiens), Q9HBX9. HEK293T-RXFP1 cAMP TR-FRET, 30 min; response scale: percent of porcine relaxin response, buffer zero. Potency, µM (titrated, usually from 57.5 µM), most hits filed as activators; further: nearly all actives have a fitted effect of over 60% in size
Target sequence (Q9HBX9 whole entry, looked up): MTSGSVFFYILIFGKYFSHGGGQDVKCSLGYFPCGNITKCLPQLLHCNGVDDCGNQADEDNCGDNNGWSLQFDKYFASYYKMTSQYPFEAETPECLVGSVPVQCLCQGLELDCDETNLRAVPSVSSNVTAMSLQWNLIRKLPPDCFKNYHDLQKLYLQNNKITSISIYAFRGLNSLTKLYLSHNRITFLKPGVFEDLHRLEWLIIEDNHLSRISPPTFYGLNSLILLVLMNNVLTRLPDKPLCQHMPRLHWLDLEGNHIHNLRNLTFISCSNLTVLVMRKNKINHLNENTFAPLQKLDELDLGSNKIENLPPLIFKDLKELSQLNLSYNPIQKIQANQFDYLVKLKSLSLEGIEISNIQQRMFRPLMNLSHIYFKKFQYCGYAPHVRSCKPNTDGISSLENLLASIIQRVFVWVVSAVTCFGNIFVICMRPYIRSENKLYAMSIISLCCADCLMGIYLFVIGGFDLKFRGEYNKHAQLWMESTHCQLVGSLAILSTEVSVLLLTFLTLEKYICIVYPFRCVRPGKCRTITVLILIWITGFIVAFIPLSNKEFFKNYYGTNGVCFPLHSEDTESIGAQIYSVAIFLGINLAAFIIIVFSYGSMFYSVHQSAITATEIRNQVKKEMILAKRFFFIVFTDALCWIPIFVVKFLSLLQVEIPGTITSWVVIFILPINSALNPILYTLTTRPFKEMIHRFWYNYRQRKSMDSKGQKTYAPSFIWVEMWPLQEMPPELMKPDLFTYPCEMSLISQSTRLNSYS
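HEK293 cells stably expressing RXFP1, treated 30 min at 37C with compounds plus PDE4 inhibitor Ro 20174; cAMP measured by HTRF TR-FRET. Normalized to buffer and 29 nM porcine relaxin; EC50 by Hill fit.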
ERG Ets-DNA blk – qHTS for Small Molecule Inhibitors of the ERG Ets/DNA interaction; Potency, µM (series often up to 76.9 µM), most hits filed as inhibitors; AID 624246, 2012; fluorescence polarization, His-ERG Ets domain / labelled DNA; Transcriptional regulator ERG (Homo sapiens), P11308; 0.028% of 370,000 active; active means well fitted inhibition curve with a large enough effect in the polarisation, with a control signal flat; inconclusive means small, poorly fitted or top-dose-only effect, or effect the other way, or a change in a side signal; inactive means no such curve, though single readings can be large or run the other way; the % refers to the polarisation;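 further: polarization taken with two DNA probes labelled with fluorescein and Texas red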
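His-tagged ERG Ets domain (1 uM in the protein solution; 300mM KCl, 50mM Tris-HCl, 1mM EDTA, 1mM DTT, pH 7.5) received compound, then a probe mix of 5 nM fluorescein-DNA and 100nM Texas-615-DNA. Fluorescence polarization was read for both dyes.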
RXFP1 antagonist – qHTS Assay for Antagonists of the Relaxin Receptor RXFP1. 0.59% of 350,000 active. Relaxin receptor 1 (Homo sapiens), Q9HBX9. HEK293-RXFP1, relaxin-stimulated cAMP HTRF, 30 min; hits give low values. activity change, negative = inhibition, % at 57.5 µM. AID 1259400, 2018;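 active means activity change of -60% or lower, but not beyond a set lower limit; inconclusive means change between -60% and -40%, or beyond the set limit; inactive means change above -40%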
miR-21 act – qHTS Assay for Modulators of miRNAs and/orActivators of miR-21. Potency, µM (doses to about 38.3 µM), hits mostly activators. HeLa miR-21 FLuc reporter, luciferase, 48 h. 340,000 tested, under 10 active;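 further: miR-21 action dims this reporter so a rising signal means less miR-21 action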
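HeLa cells stably expressing CMV-driven firefly luciferase with a downstream miR-21 binding sequence, endogenously expressing miR-21, were treated with titrations (up to about 40uM final) for 48 hours at 37 degree Celsius. Luciferase luminescence was read after lysis.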
Mito fusion act – qHTS Assay for Small Molecule Inhibitors of Mitochondrial Division or Activators of Mitochondrial Fusion. S. cerevisiae fusion-defective mutant growth rescue, CellTiterGlo 48 h. Potency, µM (highest dose often 46.1 µM), usual class: activators. 0.23% of 320,000 active. AID 485298, 2010; further: nearly all actives have a fitted effect of over 45% in size
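S. cerevisiae fusion-defective temperature-sensitive mutants (e.g. fzo1-1, mgm1-5) grown 48 h at 37C in YPEG (ethanol/glycerol non-fermentable) medium with 23 nl compound per well; growth rescue read as CellTiterGlo luminescence.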
ASM inhibitor – Inhibitors of Secretory Acid Sphingomyelinase (S-ASM): qHTS; placental ASM, HMU-PC fluorogenic substrate, 60 min; AID 504937, 2011; 0.006% of 340,000 active; Potency, µM (highest dose often 57.5 µM), most hits filed as inhibitors
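qHTS format. ASM enzyme prepared from human placenta hydrolyses the fluorogenic substrate HMU-PC0 (9 uM final) over 60 min at 37 °C after a 10 min compound preincubation.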
Each line names hits and unclear results; the compound was inactive in the other large screens; ! = repeats disagree. Rows were chosen to be rich in hits. Some 0.72% of all compounds tested hit in one or more screens of this group. Unless noted, the call rests on the fitted dose curve; in most records, active means well fitted curve in the direction sought with a large enough effect; inconclusive means small, poorly fitted or top-dose-only effect, or another doubt; inactive means no such curve, though single readings can be large; an effect the other way counts as inactive or inconclusive.

CCc1ccccc1NC(=O)CNC(=O)c1cc(C2CC2)nc2c1cnn2C(C)C	none (no result: miR-21 act)
O=[N+]([O-])c1ccc(CS(=O)c2ccccc2)cc1 (stereo unspecified)	none (no result: RXFP1 agonist, miR-21 act, Mito fusion act)
COC(=O)c1cccc(Cn2c(Cl)c(/C=N/Nc3ccccc3C)sc2=O)c1	none (no result: ERG Ets-DNA blk)
O=c1cc(-c2ccccc2)[nH]n1-c1ccccc1	RXFP1 antagonist -72.8 (no result: RXFP1 agonist, miR-21 act, Mito fusion act)
COc1ccc(-c2nc(NC(=O)c3ccc(OCC(=O)Nc4ccc(F)cc4)c(OC)c3)sc2C)cc1	RXFP1 agonist 28µM
COc1ccc(CCOC(=O)c2ccc(N)c([N+](=O)[O-])c2)cc1	RXFP1 antagonist -66
NC(N)=NCC(O)CN(c1ccccc1)c1ccccc1 (stereo unspecified)	none
COc1ccc(NC(=O)CSc2ccc3nnc(-c4cccnc4)n3n2)cc1OC	RXFP1 agonist 18µM
CCOc1ccc(S(=O)(=O)Nc2cc(SCC(=O)O)c(O)c3ccccc23)cc1	miR-21 act inconclusive
Cc1ccc(NC(=O)Cn2cc(C(=O)C3CC3)c3ccccc32)cc1	RXFP1 agonist 10µM!
Nc1ccc([N+](=O)[O-])c(C(F)(F)F)c1	none (no result: RXFP1 agonist, ERG Ets-DNA blk, miR-21 act, Mito fusion act, ASM inhibitor)
O=C(/C=C/c1ccc(O)c([N+](=O)[O-])c1)c1ccc2ccccc2c1	none
CCN=c1sc2ccccc2n1CC(O)COc1ccccc1 (stereo unspecified)	RXFP1 antagonist -67.9
COc1ccc(OC)c(NC(=O)c2cc(-c3cc(Cl)ccc3O)n[nH]2)c1	none
CCOC(=O)c1c(-c2cccs2)csc1NC(=O)CN1CCOCC1	none
Cc1cc2oc(=O)cc(-c3ccccc3)c2c(C)c1-c1ccc(O)cc1	none (no result: RXFP1 agonist, RXFP1 antagonist, miR-21 act, Mito fusion act)
CCN(CC)C(=O)[C@H]1CC(CC(=O)NCc2ccc(OC)c(OC)c2)C(=O)N2CCc3c([nH]c4ccc(OC)cc34)[C@]12C (stereo partly specified)	none (no result: RXFP1 agonist, RXFP1 antagonist, miR-21 act, Mito fusion act)
C[C@H]1O[C@H](O[C@H]2[C@H](O)[C@@H](O)[C@@H](O[C@H]3[C@H](O)[C@@H](O)[C@H](O)O[C@@H]3CO)O[C@@H]2CO)[C@H](O)[C@@H](O)[C@@H]1N[C@H]1C=C(CO)[C@@H](O)[C@H](O)[C@H]1O	none (no result: RXFP1 agonist, ERG Ets-DNA blk, miR-21 act, Mito fusion act, ASM inhibitor)
Cc1ccc(C(=O)c2cn(Cc3ccccc3C)c3nc(C)ccc3c2=O)cc1	none (no result: Mito fusion act, ASM inhibitor)
O=C(CSc1ccc2nnc(-c3cccnc3)n2n1)Nc1cccc(F)c1	RXFP1 agonist inconclusive
CCc1ccc2c(c1)c(=O)c(S(=O)(=O)c1ccc(F)cc1)cn2CC(=O)Nc1ccc(C)cc1C	none (no result: RXFP1 antagonist, Mito fusion act, ASM inhibitor)
COc1cc(C2C(C(=O)c3ccc(C)o3)=C(O)C(=O)N2CCN2CCOCC2)ccc1OCCC(C)C (stereo unspecified)	RXFP1 agonist 15.8µM
Nc1c(NC/C=C\COc2cc(CN3CCCCC3)ccn2)c(=O)c1=O	none (no result: RXFP1 agonist, ERG Ets-DNA blk, miR-21 act, Mito fusion act, ASM inhibitor)
COc1ccc(CC(=O)NNS(=O)(=O)c2ccccc2[N+](=O)[O-])cc1OC	none
Cc1ccccc1N1CCN(Cc2ccc(Br)o2)CC1	RXFP1 antagonist -65.1
C=C(C)Cn1c(NCCOC)nc2c1c(=O)[nH]c(=O)n2C	none
CCOC(=O)CSc1c(-c2cccs2)[nH]c2ccccc12	Mito fusion act 14µM
CC(=O)Nc1ccc(C(=O)Nc2ccc3c(c2)N(C2CCCC2)C(=O)c2ccccc2S3)cc1	miR-21 act inconclusive (no result: Mito fusion act, ASM inhibitor)
CC(C)N=c1scc(-c2cccs2)n1/N=C/c1ccc(O)c(O)c1O	RXFP1 antagonist -62.6
COc1cc(C(=O)Nc2nc(-c3cc(C)ccc3C)c(C)s2)ccc1OCC(=O)Nc1ccc(F)cc1	RXFP1 agonist 32µM
COc1ccc(CC(=O)NNS(=O)(=O)c2ccc([N+](=O)[O-])cc2)cc1OC	RXFP1 antagonist -84
COc1ccc(Oc2ccc(/C=C/C(=O)c3ccc(O)cc3)cc2[N+](=O)[O-])cc1	RXFP1 antagonist -64.1, miR-21 act inconclusive
Cc1ccc(CCNC(=O)c2c3c(nc4ccccc24)C(=O)N(C2CCCCC2)C3)cc1	RXFP1 antagonist -71.6 (no result: Mito fusion act, ASM inhibitor)
CC(C)(C)c1csc(NNC(=O)c2ccc(Br)cc2)n1	RXFP1 antagonist -61.1
O=C(CSc1ccc2ccccc2n1)N1CCC(c2noc3ccc(F)cc23)CC1	Mito fusion act 20µM
COc1ccc(CNC(=O)CCc2c(C)c3cc4c(C)coc4c(C)c3oc2=O)cc1OC	none (no result: Mito fusion act, ASM inhibitor)
CCOc1ccccc1C1C(C(=O)Nc2ccccc2)=C(C)Nc2nc(SCC(=O)c3ccc(C)cc3)nn21 (stereo unspecified)	none (no result: Mito fusion act, ASM inhibitor)
Cc1ccc(C)c(-n2cc(CNCCCn3cccn3)c(-c3ccccc3)n2)c1	none
Cc1ccc(-n2c(Cl)c(Cl)nc(Cl)c2=O)cc1	RXFP1 antagonist -102.5, miR-21 act inconclusive
COc1ccc(C)cc1S(=O)(=O)Nc1cccc(-c2ccc(N3CCCC3)nn2)c1	none (no result: Mito fusion act, ASM inhibitor)
O=C1c2ccccc2N2C(=O)c3ccccc3C2N1O (stereo unspecified)	none
COC(=O)[C@@]12CCCCN1[C@H](c1ccc(-c3ccc(F)cc3)cc1)[C@@H]1C(=O)N(C)C(=O)[C@@H]12	Mito fusion act 13µM (no result: RXFP1 antagonist, miR-21 act)
Cc1ccc(-n2ncc(C(=O)NCCN3CCC(Cc4ccccc4)CC3)c2C2CCN(C(=O)OC(C)(C)C)CC2)cc1	RXFP1 antagonist -68.7 (no result: Mito fusion act, ASM inhibitor)
CCCCC(=O)NC(c1ccc([N+](=O)[O-])cc1)c1c(O)ccc2ccccc12 (stereo unspecified)	RXFP1 antagonist -62
CN(C)Cc1nc2c(c(=O)[nH]1)C1(CCCCC1)Cc1ccccc1-2	RXFP1 antagonist -62 (no result: ERG Ets-DNA blk)
O=[N+]([O-])c1ccc(S(=O)Cc2ccccc2)c([N+](=O)[O-])c1 (stereo unspecified)	RXFP1 antagonist -103 (no result: RXFP1 agonist, miR-21 act, Mito fusion act)
O=c1cc(O)cc(/C=C/c2ccc(O)c(O)c2)o1	Mito fusion act 16.4µM (no result: RXFP1 agonist, ERG Ets-DNA blk, RXFP1 antagonist, miR-21 act, ASM inhibitor)
S=c1[nH]nc(-c2ccccc2)c2ccccc12	RXFP1 antagonist -84
COc1ccc(-n2c(SCC(=O)Nc3cccc4ccccc34)nc(O)cc2=O)cc1	RXFP1 antagonist -66
Cc1ccc(CCNS(=O)(=O)c2c(C)nc3sc(C)c(C)n3c2=O)cc1	none (no result: Mito fusion act, ASM inhibitor)
O=C(CSc1ccc2nnc(-c3cccnc3)n2n1)Nc1ccccc1	RXFP1 agonist 16µM
CCCC(=O)NC(=S)Nc1ccc(S(=O)(=O)Nc2ccc(OCC)cc2)cc1	Mito fusion act 16µM
CCOC(=O)c1sc(NC(=O)c2ccc(Br)o2)cc1C	RXFP1 antagonist -62.6
